Results published in the supplement of paper PMC13380429.

Tested on: Vero E6 infected with SARS-CoV-2
Test: inhibition of SARS-CoV-2 cytopathic effect; higher = more antiviral protection, active = above 15
Settings: 48 h

Measured: inhibition of SARS-CoV-2 cytopathic effect

CCOC(=O)C1=C[C@]2(CC)CCCN3CCc4c(n1c1ccccc41)[C@@H]32 [vinpocetine]
inactive: 1 nM -3.18% | 8.33 nM 0.85% | 100 nM 4.53% | 833.33 nM 1.98% | 10000 nM -1.06%

Cc1cc(Oc2ccc3nc(COc4ccc(CC5SC(=O)NC5=O)cc4)n(C)c3c2)cc(C)c1N (stereo not given) [efatutazone]
inactive: 1 nM -0.56% | 8.33 nM 2.28% | 100 nM 0.7% | 833.33 nM 0.08% | 10000 nM -0.83%

Cc1nnc(NS(=O)(=O)c2ccc(N)cc2)s1 [sulfamethizole]
inactive: 1 nM 3.32% | 8.33 nM 0.33% | 100 nM 0.51% | 833.33 nM 1.2% | 10000 nM 3.18%

O=C1c2ccccc2C(Cc2ccnc(F)c2)(Cc2ccnc(F)c2)c2ccccc21
inactive: 1 nM 0.2% | 8.33 nM 0.21% | 100 nM 5.3% | 833.33 nM 2.26% | 10000 nM -2.51%

N=C(N)NC(=O)c1nc(Cl)c(N)nc1N [amiloride]
inactive: 1 nM 3.13% | 8.33 nM 3.86% | 100 nM 2.25% | 833.33 nM 3.19% | 10000 nM 3.14%

CCc1c(-c2ccccc2)c(-c2ccccc2)nn1-c1ccccc1-c1cccc(OCC(=O)O)c1
inactive: 1 nM -2.24% | 8.33 nM 3.84% | 100 nM 0.2% | 833.33 nM 0.13% | 10000 nM -0.58%

CCCCn1c(-c2ccccc2)nc(-c2ccccc2)c1CN(Cc1ccc2c(c1)OCO2)Cc1ccc2c(c1)OCO2
inactive: 1 nM 0% | 8.33 nM 1.63% | 100 nM -0.2% | 833.33 nM 0.71% | 10000 nM 5.96%

O=C1CC[C@@]2(O)[C@H]3Cc4ccc(O)c5c4[C@@]2(CCN3CC2CC2)[C@H]1O5
inactive: 1 nM 4.81% | 8.33 nM 3.83% | 100 nM 1.26% | 833.33 nM -1.24% | 10000 nM 0.01%

COc1ccc2cc1Oc1cc3c(cc1OC)CC[N+](C)(C)[C@H]3Cc1ccc(cc1)Oc1c(OC)c(OC)cc3c1[C@@H](C2)[N+](C)(C)CC3 [metocurine]
inactive: 1 nM -0.82% | 8.33 nM 0.93% | 100 nM 1.08% | 833.33 nM -3.28% | 10000 nM -0.33%

CC(C)(C)c1ccc(C(=O)Nc2cn3cc(-n4ccnc4)ccc3n2)cc1
inactive: 1 nM 2.98% | 8.33 nM 0.55% | 100 nM 2.27% | 833.33 nM 2.13% | 10000 nM -0.45%

CNCC[C@H](Oc1cccc2ccccc12)c1cccs1 [duloxetine]
inactive: 1 nM -2.53% | 8.33 nM -0.71% | 100 nM 0.92% | 833.33 nM -2.04% | 10000 nM -6.87%

CS(=O)(=O)c1ccc(-c2nnc(/C=C/c3nnc(-c4ccc(C#N)cc4)o3)n2-c2ccccc2Cl)nc1
inactive: 1 nM 0.69% | 8.33 nM 0.31% | 100 nM -0.3% | 833.33 nM -2.5% | 10000 nM 2.17%

O=c1[nH]cc(F)c(=O)[nH]1 [5-fluorouracil]
inactive: 1 nM 0.75% | 8.33 nM 1.63% | 100 nM 1.29% | 833.33 nM 0.37% | 10000 nM 1.52%

c1cnc2c([O][Ga]([O]c3cccc4cccnc34)[O]c3cccc4cccnc34)cccc2c1 [gallium-triquinolin-8-olate]
inactive: 1 nM -0.23% | 8.33 nM 1.56% | 100 nM -0.49% | 833.33 nM 4.98% | 10000 nM 3.63%

CCC1(CC)C(=O)NC(=O)N(C)C1=O [metharbital]
inactive: 1 nM 0.2% | 8.33 nM 2.59% | 100 nM 1.14% | 833.33 nM 0.78% | 10000 nM 2.66%

COc1cc2nc(C3CC3)nc(N3CCN(c4ccccc4OC)CC3)c2cc1OC
inactive: 1 nM -1.86% | 8.33 nM -1.01% | 100 nM -1.01% | 833.33 nM 1.94% | 10000 nM -4.17%

NC(=O)c1cc([N+](=O)[O-])cc([N+](=O)[O-])c1 [nitromide]
inactive: 1 nM 0.52% | 8.33 nM 1.05% | 100 nM 1.48% | 833.33 nM 0.38% | 10000 nM -0.05%

CN(C)CC[C@@](O)(c1ccccc1)c1ccccc1Cl [clofedanol]
inactive: 1 nM 1.53% | 8.33 nM 1.3% | 100 nM 1.86% | 833.33 nM 1.12% | 10000 nM 2.42%
